We go through eight compounds from PubChem BioAssay (NCI).

Molecules are shown by their SMILES. This is part of a sample that, as a whole, favours compounds with a hit. Of some 83,000 tested, about 20% had one in any assay.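 Testing used 96-well plates and a 48-hour single-concentration exposure. Example: -40 means 40% of the starting cells died.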 Values without a mark were called inactive. The source made the active and inactive calls. Rule for the calls: active = growth percent below 10; inactive = the rest.

Common to all, as to assay: NCI-60 one-dose screen, 48 h (100 = growth as untreated, 0 = no growth, -100 = all killed)
Conditions in all cases: 10 µM unless noted

Assay [1] relates to HCT-15 colon.
Assay [2] has as its system HT29 colon.
In assay [3] the test system is SNB-75 CNS.
In assay [4] the test system is SNB-19 CNS.
In assay [5] the test system is U251 CNS.
The test system of assay [6] is PC-3 prostate.
Assay [7] concerns SK-MEL-5 melanoma.
Assay [8] relates to UACC-62 melanoma.
For assay [9], the system named is LOX IMVI melanoma.
The test system of assay [10] is SK-MEL-28 melanoma.
The test system of assay [11] is SK-MEL-2 melanoma.
Assay [12] deals with EKVX NSCLC.
The test system of assay [13] is SN12C renal.
Assay [14] relates to UO-31 renal.
For assay [15], the system named is TK-10 renal.
The test system of assay [16] is ACHN renal.
Assay [17] deals with CAKI-1 renal.
Assay [18] concerns A498 renal.
The test system of assay [19] is CCRF-CEM leukemia.
The test system of assay [20] is MOLT-4 leukemia.

For the compound `Fc1cccc(Cl)c1/C=N/Nc1nc(N/N=C/c2c(F)cccc2Cl)nc(N2CCCCC2)n1`, the growth in [1] was 3.94% (active); in assay [2], 3.5% (active); in [3] it was 37.5%; in assay [4], 25.8%; in assay [5], 26.8%; in [6] it was 18.7%. The growth is -59.1% (active) in [7]; 18.3% in [8]; 19.6% in [9]; 44.9% in [10]; -25.8% (active) in assay [11]; 13.8% in assay [12]. Also, the growth was 23.2% in assay [13]; 9.02% (active) in assay [14]; 27.2% in [15]; 4.21% (active) in assay [16]; 14.1% in [17]; 52.8% in assay [18]. In addition, the growth was 22.3% in assay [19] and 13.7% in [20].

Turning to `Cc1ccc(NC(=O)Nc2nc3ccc([N+](=O)[O-])cc3s2)cc1`, the growth in assay [1] was 7.79% (active); in assay [2] it was 11.7%; in [3], 1.44% (active); in [4], 11.3%; in assay [5], 4.96% (active); in assay [6], -1.61% (active). In addition, the growth in assay [7] was -55% (active); in assay [8] it was 9.49% (active); in assay [9], 11.6%; in [10], 14.8%; in assay [11], -15.2% (active); in assay [12], 4.01% (active). For the same compound, the growth in assay [13] is 3.41% (active); in assay [14] it was 6.85% (active); in assay [15], 4.02% (active); in assay [16], 1.63% (active); in assay [17], -23.2% (active); in [18] it was -34.8% (active). Moreover, the growth is 14.2% in assay [19] and 17.2% in assay [20].

For `Oc1[nH]c2ccc(Cl)cc2c1N=Nc1nc(N=Nc2c(O)[nH]c3ccc(Cl)cc23)nc(N2CCOCC2)n1`, the growth in [1] is 91.6%; in assay [2], 91.1%; in [3], -0.671% (active); in assay [4], -9.43% (active); in [5], 3.81% (active); in assay [6], 56.1%. The growth in assay [7] was 46.1%; in assay [8] it was 51.6%; in assay [9] it was 23.2%; in assay [10] it was 55%; in assay [11] it was 65.3%; in assay [12], 85.2%. The growth is 43.9% in assay [13]; 78.7% in assay [14]; 118% in assay [15]; 74.5% in assay [16]; 72% in assay [17]; 21.6% in assay [18]. In addition, the growth in [19] is 20.3%; in assay [20], 62.5%.

As to `COc1ccc(N2CCN(C3=C(Cl)C(=O)c4ncccc4C3=O)CC2)cc1`, the growth in [1] was 17.1%; in assay [2] it was 87.3%; in assay [3], 85.2%; in assay [4], 94.7%; in assay [5], 90.9%; in [6] it was 68.1%. Also, the growth in assay [7] is 95%; in assay [8], 69.3%; in assay [9] it was 21%; in assay [10], 78.3%; in [11] it was 95.1%; in [12], 99.9%. Also, the growth in [13] was 84.7%; in assay [14], 19.2%; in [15], 99.6%; in [16], -18.7% (active); in assay [17], 32.3%; in assay [18], 103%. Besides, the growth in assay [19] was 6.79% (active); in [20], 4.55% (active).

Consider `CN1CC[C@@H]2[C@@]3(C)CC[C@H](O)C(C)(C)[C@@H]3CC[C@@]2(C)[C@]2(C)CC[C@@]3(CO)CCC(C)(C)C[C@@H]3C12` (stereo not given in full), for which the growth in assay [1] is 72.7%; in assay [2] it was 40.3%; in [3], 87.7%; in assay [4], 94.5%; in assay [5], 73.9%; in [6], 79.6%. In addition, the growth in assay [7] was 95.6%; in assay [8], 93%; in assay [9], 84.8%; in assay [10], 88%; in assay [11], 102%; in assay [12], 100%. Also, the growth in assay [13] was 91.9%; in assay [14] it was 68.2%; in assay [15] it was 117%; in assay [16], 99.8%; in [17], 84.1%; in assay [18], 97.1%. Further, the growth in assay [19] was 76.2%; in [20] it was 75.4%.

Consider `COc1cc2cc(Oc3ccc(NC(=O)Nc4ccc(F)c(C(F)(F)F)c4)cc3)c(C)nc2cc1OCCN(C)C`, for which the growth was 29.2% in assay [1]; 66.5% in assay [2]; 98.8% in assay [3]; 99.8% in assay [4]; 100% in assay [5]; 92% in assay [6]. For the same compound, the growth was 90.9% in assay [7]; 106% in assay [8]; 54% in assay [9]; 81% in assay [10]; 115% in assay [11]; 97.6% in [12]. For the same compound, the growth in [13] was 96.4%; in [14], 86.6%; in assay [15], 106%; in assay [16], 106%; in assay [17], 85.1%; in assay [18], 93.6%. Also, the growth in assay [19] was 15.8%; in [20] it was 89.5%.

As for `NCCNC(=O)c1cccc(COc2ccccc2NC(=O)c2cc(Br)c(Br)[nH]2)c1`, the growth is 72.7% in assay [1]; 101% in assay [2]; 94.1% in [3]; 71.1% in assay [4]; 77.5% in assay [5]; 82.1% in assay [6]. The growth in assay [7] was 98.9%; in assay [8], 96.8%; in assay [9], -30.8% (active); in assay [10], 102%; in assay [11], 101%; in [12], 89.9%. The growth in [13] was 92.6%; in [14] it was 90%; in assay [15] it was 89%; in assay [16], 101%; in [17] it was 90.1%; in assay [18], 81.1%. In addition, the figures for the growth in assay [19] and in assay [20] were 17.9% and 68.7%, respectively.

Consider `CN1CCN(c2ccc(Nc3nc(NCCCNS(=O)(=O)c4ccc(F)cc4)c4sccc4n3)cc2)CC1`, for which the growth in assay [1] was 25.5%; in assay [2], 11.4%; in assay [3], 78.5%; in [4], 74.5%; in assay [5], 15.7%; in assay [6], 60.5%. Further, the growth in assay [7] is 20.5%; in assay [8] it was 21.1%; in assay [9], -5.7% (active); in assay [10], -42.9% (active); in assay [11], 107%; in assay [12] it was 93.5%. The growth in [13] is 82%; in assay [14], 64.7%; in assay [15] it was 140%; in assay [16] it was 70.4%; in assay [17], 67.6%; in [18], 128%. Besides, the results for the growth in assay [19] and in assay [20] were 31.1% and 21.6%, respectively.
